Test results reported in PubChem BioAssay (NCI).
The panel holds about 79,000 compounds, 15% with a hit somewhere; the sample as a whole holds those more often. Unmarked numbers belong to inactive results. The source made the active and inactive calls. Rule as the data show it: active = growth inhibition above about 70%; inactive = the rest.

What was measured:
[1] = NCI Yeast Anticancer Drug Screen. Data for the rad50 strain (AID 155);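 also: 0% = growth of vehicle-only cultures of the same strain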; details: S. cerevisiae rad50 strain growth inhibition; at 50.0 µM; stronger effect = higher value
How it was run: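 Growth of the mutant yeast was measured after compound exposure and referenced to vehicle-treated cultures.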

[2] = NCI Yeast Anticancer Drug Screen. Data for the mec2-1 strain (AID 157); details: S. cerevisiae mec2-1 strain, at 50.0 µM, stronger effect = higher value
How it was run: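 Growth inhibition is read against vehicle-treated controls after compound exposure of the mec2-1 yeast strain, which is defective in DNA damage repair or cell cycle control.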

[3] = NCI Yeast Anticancer Drug Screen. Data for the sgs1 mgt1 strain (AID 161);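 also: 0% = growth of cultures given vehicle only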; details: S. cerevisiae sgs1 mgt1 strain, at 50.0 µM, stronger effect = higher value
How it was run: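 Growth of a repair-deficient yeast mutant was monitored after compound treatment and expressed as inhibition relative to vehicle-treated cultures.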

[4] = NCI Yeast Anticancer Drug Screen. Data for the cln2 rad14 strain (AID 165);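 also: 0% = growth equal to vehicle treated cultures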; details: S. cerevisiae cln2 rad14 strain, at 50.0 µM, stronger effect = higher value
How it was run: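 Growth inhibition, relative to vehicle-treated controls, is the read-out. The test organism is a yeast strain with defined genetic alterations, cln2 rad14.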

[5] = NCI Yeast Anticancer Drug Screen. Data for the bub3 strain (AID 167); details: S. cerevisiae bub3 mutant strain, at 50.0 µM, stronger effect = higher value
How it was run: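 Whole-cell yeast assay. The mutant strain was incubated with compounds, and growth inhibition was determined by comparison with vehicle-treated cells.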

[6] = NCI Yeast Anticancer Drug Screen. Data for the mlh1 rad18 strain (AID 175); details: S. cerevisiae mlh1 rad18 strain growth inhibition; at 50.0 µM; stronger effect = higher value
How it was run: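 Cells of a genetically altered yeast strain, deficient in DNA damage repair, were treated with compound. Their growth was then compared with that of vehicle-treated cultures to give inhibition.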

| Structure (SMILES) | growth inhibition [1] | growth inhibition [2] | growth inhibition [3] | growth inhibition [4] | growth inhibition [5] | growth inhibition [6] |
| --- | --- | --- | --- | --- | --- | --- |
| CC(C)(SC(=N)N)B(O)O | -3.2% | -12.3% | -6.55% | 9.35% | -8.35% | -7.7% |
| CC12CCC(=O)C=C1CCC1C2C(=O)CC2(C)C1CCC2(O)C(=O)Cn1cc(F)c(=O)[nH]c1=O (stereo unspecified) | 12.1% | 9.5% | 32.8% | 11.9% | -1.25% | 6.5% |
| CSc1sc2ccc(S(=O)(=O)O)cc2[n+]1C | 24.1% | -6.7% | 15.7% | -4.4% | -1.85% | 9.8% |
| CCCNC(=O)/C=C\S(=O)CCC (stereo unspecified) | -1.15% | 2.9% | 1.15% | -16.5% | 16.9% | -2.6% |
| COc1cc(/C(=C\c2ccccc2N)C(=O)O)cc(Br)c1OC | 9.35% | -8.2% | -11.2% | 4.65% | 0% | 1.65% |
| O=C(Nc1ccccc1F)OCCCl | 11.8% | -23.6% | 6.55% | 1.45% | 3.55% | 4.4% |
| Cc1ccc(S(=O)c2ccccc2C(O)(C(F)(F)F)C(F)(F)F)cc1 (stereo unspecified) | 76.2% (active) | 75.8% (active) | 74.6% (active) | 59.6% | 52.1% | 75.7% (active) |
| NC(=O)Nc1ccc2ccccc2c1 | 8.8% | -9.75% | 1.65% | -3.95% | -19.8% | -5.25% |
| Cc1cc2c(c(=O)o1)C(C)CC(c1c(O)cc(C)oc1=O)O2 (stereo unspecified) | 15.3% | 5.35% | 16.8% | 5.85% | 14.1% | 20.6% |
| Cc1ccc(NC(=O)Nc2ccc(C)cc2)cc1 | 0.7% | -14.9% | -12.8% | -9.25% | -2.3% | -18.1% |
| O=C(N/N=C\c1coc([N+](=O)[O-])c1)N/N=C/c1ccoc1 | 0.75% | 14.2% | 3.65% | -25.7% | -8.35% | 1.1% |
| O=[N+]([O-])c1cccc2c1ccc1nonc12 | 17.2% | -5.15% | 2.55% | -52.1% | -15.8% | 20.5% |
| Cc1ccc(C2C3CCC(=O)C=C3CN2C=O)cc1O (stereo unspecified) | 10.2% | 8.4% | -3.2% | -44.6% | -2.6% | 12.8% |
| CC(C)CC(Br)C(=O)NCC(=O)NCC(=O)O (stereo unspecified) | 32.3% | -17.1% | -5.35% | 7.95% | 2.85% | -8.95% |
| [Cl][Pt+2][Cl].[NH-]c1ccc(CC(=O)O)cc1[NH-] | 48.4% | 7.1% | 23.4% | 39.8% | -11.1% | -4.2% |
| CSC1C(OC(=O)c2ccccc2)C(COC(=O)c2ccccc2)OC1n1cnc2ncnc(NC(=O)c3ccccc3)c21 (stereo unspecified) | 45.4% | 20.4% | 34.6% | 29.4% | 6.45% | 38.8% |
| O=S1(=O)OCOS(=O)(=O)OCO1 | -24.9% | -28.6% | -14.2% | -4.8% | -13.8% | -19.9% |
| O=S(NOCc1ccccc1)c1ccccc1 (stereo unspecified) | 13.3% | 24.2% | 3.95% | -31.8% | -6% | 9.75% |

| Structure (SMILES) | growth inhibition [1] | growth inhibition [2] | growth inhibition [3] | growth inhibition [4] | growth inhibition [5] | growth inhibition [6] |
| --- | --- | --- | --- | --- | --- | --- |
| COc1ccc2c3c(n(Cc4ccccc4)c(=O)c2c1)-c1cc(OC)c(OC)cc1C3C (stereo unspecified) | 36.1% | -21.7% | -1.25% | -26.6% | -20.4% | 23.1% |
| NOCCCCON | -5.05% | -6.8% | 8.95% | -66.8% | 0.25% | -7.05% |
| CCCCOC1NC(=O)NC(=O)C1(F)C(=O)OCC (stereo unspecified) | 4% | -9.75% | 5.45% | 9.4% | -9.55% | -0.85% |
| CN(C)CC(=O)N1CCc2c([nH]c3ccccc23)C1c1cccnc1 (stereo unspecified) | -44.9% | -10.2% | 3.6% | -3.1% | -15.3% | -16.9% |
| Cn1nc(-c2ccc(Cl)c(Cl)c2)[n+]([O-])c2c(=O)n(C)c(=O)nc1-2 | 88.8% (active) | 92.1% (active) | 88.8% (active) | 89% (active) | 85.3% (active) | 91.3% (active) |
| CC1(C)OC2COC(c3[nH]nc(C(N)=O)c3C(=O)N=[N+]=[N-])C2O1 (stereo unspecified) | -11.3% | -1.35% | -12.1% | 4.35% | 7.85% | -9.95% |
| O=C(O)c1ccc(CS(=O)c2ccccc2)c([N+](=O)[O-])c1 (stereo unspecified) | 8.2% | -0.7% | -1.45% | 14.4% | -4.9% | 24.7% |
| C/C(=N\NC(=S)N1CCC(C2CCN(C(=S)N/N=C(\C)c3ccccn3)CC2)CC1)c1ccccn1 | 32.4% | 15.5% | 60.1% | 45.2% | 63.9% | -27.4% |
| O=C1c2ccccc2-c2cc(Cl)c(Cl)cc21 | 13.4% | 2.1% | 13.7% | 17.1% | -1.8% | -22.2% |
| NC(=O)N1CCCCN1C(N)=O | 9.9% | -7.95% | -1.6% | -55% | 6.75% | -4.65% |
| CC1CCC(OC(=O)Cc2ccccc2)CC1 (stereo unspecified) | 26.7% | 18% | 9.55% | -15.1% | 18.5% | 24.6% |
| CCOC(=O)C1CN(CCCN2CC(C(=O)OCC)C(=O)C2=O)C(=O)C1=O (stereo unspecified) | 9.9% | 7.25% | 3.5% | 24.1% | 9.95% | -3.95% |
| Cc1c(C)c(C)c(CC2(C)CSC2)c(CC2(C)CSC2)c1C | -1.65% | -20.2% | -12.6% | 14.6% | -41.8% | 10.9% |
| N#CC(NCCCNC(C#N)c1ccccc1)c1ccccc1 (stereo unspecified) | -1% | 5.05% | -4.6% | -23.7% | -3.9% | -18.4% |
| Cc1cc2c3c(c1)CCCN3CCC2 | -12.1% | -8.9% | -9.85% | -30.9% | 3.1% | 2.8% |
| O=C(Nc1cccc(Cl)c1)c1cc2cc(N=Nc3ccc(Br)cc3)ccc2oc1=O | 36.4% | 33.6% | 27% | 29.1% | 9.45% | 18.2% |
| O=C(O)/C=C/C(=O)Nc1ccccc1NC(=O)/C=C/C(=O)O | 15.2% | 16.2% | 31.2% | 27.8% | 19.9% | -1.9% |
| COc1cc2c(cc1Cc1cc(OC)c(OC)c(OC)c1)OCO2 | 4.35% | -17.2% | 9.55% | -3.15% | 28.9% | 24.4% |
